This note sets out measurements from the supplement of paper PMC13380429.

Assay [1] relates to Vero E6 infected with SARS-CoV-2. The assay is described as follows: morphology score (similarity to uninfected cells); higher = more like uninfected cells. The note with it: 24 h.
For assay [2] the test system is unchanged. Briefly: SARS-CoV-2 infection rate relative to infected DMSO; higher = more infection, active = 60 or less. As to conditions: 24 h.

Take `O=C(O)c1nc(=O)[nH]c(=O)[nH]1` [oxonic-acid] (10 µM): the morphology score in assay [1] was -0.0587. Moreover, the SARS-CoV-2 infection rate in assay [2] was 115% (inactive).
For `c1ccc(-c2ccc(CNc3nc(-c4ccccn4)nnc3-c3ccccc3)cc2)cc1` (10 µM) the same measures were -0.0584 and 114% (inactive).
`Oc1cc2c(c(Cl)c1O)CCNCC2c1ccccc1` (stereo not drawn) (10 µM): the morphology score in assay [1] was 0.16. Further, in assay [2], the SARS-CoV-2 infection rate is 97.5% (inactive).
In the same order, the values of `O=[N+]([O-])c1cccc2cn[nH]c12` [7-nitroindazole] (10 µM) are 0.0542 and 100% (inactive).
In turn, `CN(C)C1CCN(C(=O)c2ccc(NC(=O)Nc3ccc(-c4nc(N5CCOCC5)nc(N5CCOCC5)n4)cc3)cc2)CC1` (10 µM) yielded a morphology score in assay [1] of -0.0113. Besides, in assay [2], the SARS-CoV-2 infection rate was 115% (inactive).
In the same order, the values of `CC(OC(=O)OC1CCCCC1)OC(=O)C1=C(CSc2nnnn2CCN(C)C)CS[C@@H]2[C@H](NC(=O)Cc3csc(N)n3)C(=O)N12` (stereo partly drawn) [cefotiam-cilexetil] (10 µM) are -0.0288 and 109% (inactive).
In assay [1], `CC(C)C[C@@H](NC(=O)[C@H](C)NC(=O)CNC(=O)[C@@H](NC=O)C(C)C)C(=O)N[C@@H](C)C(=O)N[C@@H](C(=O)N[C@H](C(=O)N[C@@H](C(=O)N[C@@H](Cc1c[nH]c2ccccc12)C(=O)N[C@H](CC(C)C)C(=O)N[C@@H](Cc1c[nH]c2ccccc12)C(=O)N[C@H](CC(C)C)C(=O)N[C@@H](Cc1c[nH]c2ccccc12)C(=O)N[C@H](CC(C)C)C(=O)N[C@@H](Cc1c[nH]c2ccccc12)C(=O)NCCO)C(C)C)C(C)C)C(C)C` [gramicidin] (10 µM) displayed a morphology score of -0.258. Further, in assay [2], the SARS-CoV-2 infection rate was 100% (inactive).
In the same order, the values of `O=C(c1ccc(F)cc1)C1CCN(CCn2c(=S)[nH]c3ccccc3c2=O)CC1` [altanserin] (10 µM) are -0.0789 and 99% (inactive).
In the same order, the values of `CC1(C)C(=O)NC2=C1C(=O)C(=O)c1ccccc12` (0.833333 µM) are -0.0548 and 114% (inactive).
